In PubChem BioAssay (Tox21) one finds Potency and outcome data, which are given here for 25 compounds.

Values joined by “and” are separate entries in the source; they are usually repeats but may differ in a detail not shown here. Equal values may be shown once. Inconclusive results are not listed. Some structures have more than one record in an assay (separate samples or runs), and their calls can disagree. Active and inactive are the calls of the source. Unless noted, the call rests on the fitted dose curve; in most records, active means well fitted curve in the direction sought with a large enough effect in the repeat runs; inconclusive means weak or mixed curves; inactive means no such curve, though single readings can be large; an effect the other way counts as inactive or inconclusive.

Assay [1] is described as follows: qHTS assay for small molecule agonists of the p53 signaling pathway (AID 651631; calls by dose curve; further: nearly all actives have a fitted effect of over 15% in size). An outline of the steps:
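Readout was fluorescence from the LiveBLAzer FRET substrate, applied for 2 h at room temperature after 16 h compound exposure at 37 °C. Cells were the p53RE-bla HCT-116 line, with beta-lactamase driven by p53 response elements.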
(qHTS replaces the single test concentration by a dilution series.)

Assay [2] is described as follows: qHTS assay for small molecules that induce genotoxicity in human embryonic kidney cells expressing luciferase-tagged ATAD5 (AID 651632). Further: nearly all actives have a fitted effect of over 15% in size. An outline of the steps: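 Quantitative HTS in HEK293T expressing luciferase-tagged ATAD5, whose levels rise upon DNA damage. Exposure ran 16 hr at 37C and 5% CO2, with luminescence read 30 min after Amplite addition at room temperature.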

Assay [3] in a line: qHTS assay for small molecule agonists of the p53 signaling pathway - cell viability (AID 651633; calls by dose curve; further: series mostly up to about 83 µM; nearly all actives have a fitted effect of over 30% in size). An outline of the steps:
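Viability counter-read: CellTiter-Glo luminescence (30 min, room temperature) in the same p53RE-bla plates. These plates had been exposed to compounds for 16 h at 37 C.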

Assay [4] is described as follows: qHTS assay for small molecules that induce genotoxicity in human embryonic kidney cells expressing luciferase-tagged ATAD5 - cell viability (AID 651634; calls by dose curve; further: nearly all actives have a fitted effect of over 25% in size). Put shortly: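 After 15.5 hr incubation with compound at 37C, 5% CO2, HEK293T ATAD5-luciferase cells received CellTiter-Fluor reagent; fluorescence intensity was quantified following 30 min at 37C.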
Assay [5] in a line: qHTS assay for small molecule disruptors of the mitochondrial membrane potential - cell viability (AID 720634; calls by dose curve;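 further: human HepG2 liver cancer cells; series mostly up to about 83 µM; nearly all actives have a fitted effect of over 20% in size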). An outline of the steps: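 ATP-based luminescent viability readout (CellTiter-Glo, 30 min, room temperature) in HepG2 cells multiplexed with the m-MPI membrane potential dye; compound exposure lasted 1 hr at 37 C.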
A short description of assay [6]: qHTS assay for small molecule disruptors of the mitochondrial membrane potential (AID 720635). Further: potency means the concentration at half of the fitted maximal effect. An outline of the steps: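 Mitochondrial membrane potential tracked with Mito-MPS dye, red aggregates (ex 540/em 590 nm) against green monomers (ex 490/em 535 nm). Compound treatment 1 hr at 37C, dye 30 min in HepG2.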
Assay [7] can be described thus: qHTS assay to test for compound auto fluorescence at 590 nm (red) in HepG2 cells (AID 720674). Put shortly:
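1 hr compound incubation on HepG2 cells, 37 C, 5% CO2; plate read ex 540 nm / em 590 nm; intensities reported as Rose Bengal sodium equivalents.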

Assay [8] in a line: qHTS assay to test for compound auto fluorescence at 535 nm (green) in HepG2 cells (AID 720675).
Assay [9] can be described thus: qHTS assay to test for compound auto fluorescence at 460 nm (blue) in HEK293 cells (AID 720678). An outline of the steps:
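HEK293 cells (2,000 per well, medium with 10% dialyzed FBS) attached for 4-5 hr at 37C, then received compound and stood overnight at 37C, 5% CO2. Blue fluorescence was read at Ex/Em 405/460 nm and expressed relative to triamterene.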

A short description of assay [10]: qHTS assay to test for compound auto fluorescence at 590 nm (red) in HEK293 cells (AID 720679). An outline of the steps:
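HEK293 cells (2,000/well, medium with 10% dialyzed FBS) attached for 4-5 hr at 37C, received 23 nL compound and were incubated overnight at 37C, 5% CO2. Red fluorescence was then read at 540/590nm Ex/Em, referenced to Rose Bengal sodium.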

For the compound `CCOC(=O)CC(=O)OCC`, the Potency result in [1], in [2], in assay [3], in assay [4], in assay [5] and in assay [6] was “inactive” throughout. The Potency result in assay [9] was “inactive”. Moreover, the compound was called inactive in [7], in assay [8] and in [10].

`Cc1ccc(Cl)cc1`: the Potency entry in assay [1], in assay [2], in assay [3], in [4], in [5] and in assay [6] was “inactive” throughout. In assay [9], the Potency entry was “inactive”. Besides, the call in [7], in assay [8] and in assay [10] was inactive.

As to `CC(=O)Nc1ccc(CC(=O)O)cc1`, the Potency entry in assay [1], in [2], in assay [3], in assay [4], in assay [5] and in [6] was “inactive” in each case. The Potency result in [9] is “inactive”. Moreover, the result in [7], in [8] and in [10] was inactive.

In the case of `CC(C)=CCC/C(C)=C/C=O`, the Potency entry in assay [1], in [2], in assay [3], in assay [4], in [5] and in assay [6] was “inactive” in each case. In addition, the Potency entry in assay [9] is “inactive”. Further, the outcome in assay [7], in assay [8] and in [10] was inactive.

Regarding `COc1ccc(N)c(OC)c1`, the Potency entry in assay [1], in [2], in assay [3], in assay [4], in assay [5] and in [9] was “inactive” each time. The Potency in assay [6] is 54.5 µM (active). For the same compound, the result in assay [7], in [8] and in assay [10] was inactive.

In the case of `CCCCCNCCCCC`, the Potency entry in assay [1], in assay [2], in [3], in [4], in [5] and in assay [6] was “inactive” in each case. The Potency entry in assay [9] was “inactive”. The outcome in assay [7], in assay [8] and in assay [10] was inactive.

In the case of `CN1CCCC1=O`, the Potency result in [1], in [2], in assay [3], in assay [4], in assay [5] and in [6] was “inactive” each time. Further, the Potency result in assay [9] is “inactive”. Also, the outcome in [7], in assay [8] and in [10] was inactive.

Take `Cc1cc(C)cc(O)c1`: the Potency entry in assay [1], in assay [2], in [3], in assay [4], in assay [5] and in assay [6] was “inactive” in each case. In [9], the Potency entry was “inactive”. Besides, the compound was classed as inactive in assay [7], in [8] and in assay [10].

On to `CCOC(=O)c1ccc(O)cc1`, for which the Potency result in assay [1], in [2], in [3], in assay [4], in assay [5] and in assay [9] was “inactive” in each case. For the same compound, the Potency result in [6] was “inactive and 21.7 µM (active)”. The compound was called inactive in assay [7], in assay [8] and in assay [10].

On to `CC/C=C(\C(=O)N[C@@H]1C(=O)N2C(C(=O)OCOC(=O)C(C)(C)C)=C(COC(N)=O)CS[C@H]12)c1csc(N)n1`, for which the Potency entry in assay [1], in assay [2], in assay [3], in assay [4], in [5] and in assay [6] was “inactive” throughout. Also, in [9], the Potency entry is “inactive”. Moreover, the compound was called inactive in assay [7], in assay [8] and in assay [10].

Turning to `CCCCC(=O)O`, the Potency result in [1], in assay [2], in [3], in [4], in assay [5] and in assay [6] was “inactive” throughout. Besides, the Potency result in [9] is “inactive”. The call in assay [7], in assay [8] and in assay [10] was inactive.

`O=C1OC(=O)c2c(Cl)c(Cl)c(Cl)c(Cl)c21`: the Potency entry in [1], in assay [2], in [3], in assay [4], in assay [5] and in assay [6] was “inactive” each time. The Potency result in [9] was “inactive”. Further, the result in assay [7], in [8] and in assay [10] was inactive.

With `CCn1cc(C(=O)O)c(=O)c2cc3c(cc21)OCO3`, the Potency entry in [1], in assay [2], in assay [3], in [4], in assay [5] and in assay [6] was “inactive” throughout. Moreover, in [9], the Potency entry was “inactive”. Also, the compound was called inactive in assay [7], in [8] and in assay [10].

Turning to `CC(=O)c1nccs1`, the Potency result in assay [1], in assay [2], in [3], in [4], in assay [5] and in assay [6] was “inactive” each time. For the same compound, the Potency entry in assay [9] is “inactive”. The call in [7], in assay [8] and in [10] was inactive.

With `O=[N+]([O-])c1cc(C(F)(F)F)ccc1Cl`, the Potency result in [1], in [2], in assay [3], in [4], in assay [5] and in assay [6] was “inactive” in each case. In addition, the Potency entry in [9] is “inactive”. The compound was classed as inactive in [7], in assay [8] and in assay [10].

In the case of `CC(=O)OC(C)(C)C1CC=C(C)CC1` (centres undefined), the Potency entry in assay [1], in assay [2], in assay [3], in assay [4], in [5] and in [6] was “inactive” throughout. Further, the Potency result in assay [9] is “inactive”. Also, the call in assay [7], in assay [8] and in assay [10] was inactive.

Regarding `OCc1ccc(Cl)cc1Cl`, the Potency entry in assay [1], in [2], in [3], in assay [4], in [5] and in [6] was “inactive” in each case. Also, the Potency result in [9] is “inactive”. The call in assay [7], in assay [8] and in assay [10] was inactive.

Regarding `Brc1ccc(Oc2ccc(Br)cc2)cc1`, the Potency result in [1], in [2], in assay [3], in assay [4], in assay [5] and in [9] was “inactive” in each case. Moreover, the Potency in assay [6] was 21.7 µM (active) and 27.3 µM (active). Moreover, the compound was called inactive in assay [7], in assay [8] and in [10].

For `CC(=O)OC[C@H]1O[C@@](COC(C)=O)(O[C@H]2O[C@H](COC(C)=O)[C@@H](OC(C)=O)[C@H](OC(C)=O)[C@H]2OC(C)=O)[C@@H](OC(C)=O)[C@@H]1OC(C)=O`, the Potency entry in assay [1], in assay [2], in assay [3], in [4], in [5] and in [6] was “inactive” in each case. For the same compound, the Potency entry in [9] was “inactive”. In addition, the compound was called inactive in assay [7], in [8] and in assay [10].

As to `OCC(O)CS` (centres undefined), the Potency result in assay [1], in assay [2], in [3], in assay [4], in assay [5] and in assay [9] was “inactive” each time. The compound was classed as inactive in assay [7], in assay [8] and in assay [10].

With `CCCCCCCC(=O)O`, the Potency entry in [1], in assay [2], in [3], in [4], in assay [5] and in [6] was “inactive” throughout. Also, the Potency entry in assay [9] is “inactive”. Also, the compound was called inactive in assay [7], in [8] and in assay [10].

`CC/C(C)=N/O`: the Potency result in assay [1], in assay [2], in assay [3], in assay [4], in assay [5] and in [6] was “inactive” each time. In addition, in assay [9], the Potency entry was “inactive”. For the same compound, the outcome in assay [7], in assay [8] and in assay [10] was inactive.

For `Cc1ccc(C)c(S(=O)(=O)O)c1`, the Potency result in [1], in assay [2], in assay [3], in assay [4], in [5] and in assay [6] was “inactive” in each case. Besides, the Potency result in assay [9] is “inactive”. The call in assay [7], in assay [8] and in [10] was inactive.

Consider `O=C1C(N(CO)C(=O)NCO)N(CO)C(=O)N1CO` (centres undefined), for which the Potency entry in assay [1], in assay [2], in [3], in [4], in assay [5] and in assay [6] was “inactive” each time. In [9], the Potency entry is “inactive”. Further, the compound was classed as inactive in assay [7], in assay [8] and in assay [10].

Take `O=Cc1ccc(CO)o1`: the Potency entry in [1], in [2], in assay [3], in assay [4], in [5] and in [6] was “inactive” in each case. The Potency result in [9] was “inactive”. Further, the outcome in assay [7], in [8] and in [10] was inactive.
